Bioassay records as filed in PubChem.
TRHR PAM: TRH receptor (human) allosteric enhancement; TRHR cells, fluo-8 calcium fluorescence, EC20 TRH enhancement; 0.66% of 360,000 active; P34981; AID 493056; enhancement, % at 2 µM; in the data active means enhancement above about 30%
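TRHR-expressing cells loaded with fluo-8 calcium dye were read kinetically (ex 480/em 530) during compound addition, then stimulated with an EC20 of TRH (10 nM final). Enhancement of the Gq-mediated intracellular calcium response was scored.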
D1 agonist: human D1 receptor agonism. activation, % at 2 µM. 1% of 360,000 active. P21728. HEK293 T-REx D1 cells, calcium flux, agonist mode. AID 504660
Target sequence (P21728 whole entry, looked up): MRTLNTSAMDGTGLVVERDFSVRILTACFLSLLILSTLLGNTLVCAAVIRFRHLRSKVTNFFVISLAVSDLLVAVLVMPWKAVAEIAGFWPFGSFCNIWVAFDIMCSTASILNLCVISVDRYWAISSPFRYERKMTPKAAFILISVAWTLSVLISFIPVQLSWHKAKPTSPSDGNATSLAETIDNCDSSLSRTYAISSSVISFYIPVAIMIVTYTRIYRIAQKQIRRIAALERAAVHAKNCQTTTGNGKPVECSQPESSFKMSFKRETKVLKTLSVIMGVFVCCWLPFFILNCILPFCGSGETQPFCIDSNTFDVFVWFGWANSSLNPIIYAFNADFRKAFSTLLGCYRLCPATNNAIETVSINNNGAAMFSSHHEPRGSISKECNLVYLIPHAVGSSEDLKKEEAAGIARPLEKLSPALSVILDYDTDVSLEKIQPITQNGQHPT
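Inducible HEK293 T-REx D1 cells, force-coupled to calcium signalling, were plated at 4000 cells/well with tetracycline and held overnight at 30 C. After no-wash calcium dye loading, compound-evoked calcium rise over 180 s flagged agonists.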
TRHR ag: TRH receptor (human) agonism. P34981. TRHR cells, calcium flux fluo-8, FDSS agonist mode. activation, % at 2 µM. 0.18% of 360,000 active
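Steps: seed TRHR cells overnight; add fluo-8 no-wash Ca dye, RT 30 min–1.5 h; record 10 s baseline; pin-transfer compounds; monitor fluorescence 1 cycle/s for the agonist window. Calcium increases flag candidate agonists.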
D1 PAM: enhances dopamine response at the human D1 receptor. AID 504651. P21728. HEK293 TREx D1 cells, calcium flux, dopamine EC20 potentiation. potentiation, % at 10 µM. 0.036% of 360,000 active; in the data active means potentiation above about 30%
D1 antagonist: human D1 dopamine receptor antagonism. P21728. HEK293 TREx D1 cells, calcium flux, dopamine EC80; hits give low values. activity change, negative = inhibition, % at 10 µM. 3.2% of 360,000 active; in the data active means activity change below about -30%
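Kinetic fluorescence of a calcium dye serves as the read-out. D1-expressing Hek293 Trex cells, induced overnight at 30 C, are exposed to compound for 180 s before an EC80 dopamine addition, then read 180 s further.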
GRP78 ERSR act: ER stress response induction in glioma; U87-MG GRP78 promoter luciferase reporter, 16 h; AID 602332; Potency, µM, hits mostly activators; 0.02% of 420,000 active; active means well fitted activation curve with a large enough effect; further: series mostly up to about 76 µM; nearly all actives have a fitted effect of over 35% in size
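ERSR induction read as luciferase luminescence (Bright-Glo, 10 min at room temperature) in stably transfected human U87-MG glioma cells exposed to compounds for 16 h, using GRP78 as sensor.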
Of the large screens only hits and unclear results are named; the others gave an inactive call; ! = not confirmed by another sample. In the library only some 4% were active in any assay of this set; here they are far more common. Unless noted, no stated cut-off is given here; in the data, active means activation above about 30%; inactive means the rest.

NS(=O)(=O)c1ccc2nc(NC(=O)c3ccc4ncsc4c3)sc2c1	none
COCCNC(=O)CSCc1c(F)cccc1Cl	D1 antagonist -44
O=C(NCc1ccccn1)c1cc(-c2ccccc2Cl)nc2ccccc12	D1 antagonist -32.0
Cn1cc(CCNCc2cn[nH]c2-c2ccc(-c3ccccc3)cc2)cn1	none
CC(=O)c1cccc(NC(=O)/C(=C/c2ccco2)NC(=O)c2ccco2)c1	D1 PAM 38.0
COCCN(C(=O)CSc1nnc(Nc2ccc(C)cc2)s1)c1c(N)n(CC(C)C)c(=O)[nH]c1=O	D1 PAM 36
O=C(CCc1nc(-c2cccs2)no1)Nc1ccc([N+](=O)[O-])cc1	none
C/C=C\C=C/C(=O)Nc1cccc(C2=NOC3(C2)C[C@H](C(N)=O)N(C(=O)CC)C3)c1 (some centres not stated)	none
COc1ccc(CCNc2oc(COc3ccccc3F)nc2C#N)cc1	D1 antagonist -67
CC(=O)N1c2c(cc(Br)cc2S(=O)(=O)NCc2ccc3c(c2)OCO3)CC1C (configuration not stated)	none
COC(=O)c1cnn2c1C(=O)N(Cc1cccs1)CC2	TRHR PAM 33.6
CC(C)CC1NC(=O)N(CC(=O)NC2CCCc3ccccc32)C1=O (configuration not stated)	D1 antagonist -36
O=S(=O)(NCCc1ccccc1)c1ccc(N2CCCCS2(=O)=O)cc1	none
O=C(O)CCCC(=O)Nc1ccc(Cl)cc1	D1 antagonist -54
CCCCn1nc2cc(C(=O)NCCc3cccs3)ccc2c1OCC	D1 antagonist -67
CCCCNC(=O)C1CCCN(Cc2nc(-c3ccc(Cl)cc3)oc2C)C1 (configuration not stated)	D1 antagonist -30.4
O=C(c1ccccc1)c1nc[nH]c1C(=O)Nc1ccccn1	none
CN1CCN(Cc2cccc(Oc3ccc(Cl)cc3)c2)CC1	none
O=C(O)CN1C(=O)/C(=C\c2cn(CC(=O)N3CCOCC3)c3ccccc23)SC1=S	D1 agonist 32
Cc1noc(C)c1COC(=O)CCc1nc2ccccc2s1	D1 antagonist -32
CCOc1ccc(-c2c(C(=O)N/N=C(\C)c3ccco3)nnn2-c2nonc2N)cc1	none
C=C1CCC[C@]2(C)C[C@H]3OC(=O)C(CN(C)CC(OC)OC)[C@H]3CC12 (some centres not stated)	none
CC(C)C[C@H](NC(=O)c1nc[nH]c1C(=O)N1CCc2ccccc2C1)C(=O)OCc1ccccc1	GRP78 ERSR act inconclusive
CN(CC(=O)Nc1cccc(F)c1)C(=O)c1ccc(-n2cncn2)c([N+](=O)[O-])c1	D1 antagonist -40
COc1ccc(NS(=O)(=O)c2ccc(-c3coc(C)n3)cc2)c(OC)c1	D1 antagonist -32.6
O=C(CCN1C(=O)CSc2ccccc21)Nc1ccc(OC(F)(F)F)cc1	TRHR PAM 33.3 (no result: D1 antagonist)
COc1ccc(NC2=NC3(CCCCC3)N=C(N)N2)cc1	D1 antagonist -87
CCC(C)SCC(=O)Nc1ccc(S(=O)(=O)N2CCOCC2)cc1OC (configuration not stated)	none
CC(Sc1nncn1C)C(=O)Nc1ccc(N2CCCCC2)cc1 (configuration not stated)	D1 antagonist -35
CCOCCn1c(SCc2ccc(C)cc2)nc2c1c(=O)[nH]c(=O)n2C	D1 antagonist -38
CCNCCC(CCC(C)C)c1ccc2c(c1)OCO2 (configuration not stated)	none
CCc1nc2sc3c(c2c(=O)n1CCO)CCC3	D1 antagonist -44
Cc1cccc(C)c1NC(=O)c1cccc(N2C(=O)C3CCC(C)CC3C2=O)c1 (configuration not stated)	none
CCOC(=O)C(NC(=O)CC(C)C)(Nc1sc(C)c(CC)c1C#N)C(F)(F)F (configuration not stated)	D1 antagonist -83
COc1ccc(-c2noc(=O)n2Cc2ccccc2F)cc1	D1 antagonist -30
Cc1cc(C)c(S(=O)(=O)N2CCc3ccccc32)c(C)c1	none
COc1cc(CNC2CCCCCC2)cc(OC)c1O	none
Cc1ccccc1-c1cc(C(=O)N/N=C/c2cccnc2)c2ccccc2n1	none
Fc1ccc(CSc2ncnc3c2oc2ccccc23)cc1	none
O=C(C[n+]1ccncc1)c1cccc([N+](=O)[O-])c1	none (no result: TRHR PAM, D1 agonist, TRHR ag, D1 PAM, D1 antagonist)
CCCc1nc2ccccc2c(C(=O)OCC(=O)Nc2ccc(S(=O)(=O)N3CCOCC3)cc2)c1CC	none (no result: D1 antagonist)
O=S(=O)(c1ccc(F)c(F)c1F)N1CCN(C(=S)NC2CC3CCC2C3)CC1 (configuration not stated)	D1 antagonist -30
CN1C(=O)Cc2cc(S(=O)(=O)NCc3c(F)cccc3Cl)ccc21	none
COc1ccc2c(c1)c1c(c(=O)n(-c3ccccc3C)c(=O)n1Cc1ccccc1C)n2C	none
O=C(NCCc1ccc(F)cc1)C(=O)NCC(c1cccs1)S(=O)(=O)c1cccs1 (configuration not stated)	D1 agonist 42 (no result: D1 antagonist)
CC(=O)Nc1cccc(NC(=O)Cc2cccs2)c1	none
Cc1ccc(C)c(NC(=O)C(Sc2nc3ccc(C)cc3[nH]2)c2ccccc2)c1 (configuration not stated)	none
NS(=O)(=O)c1cccc(NC(=O)CSc2nnnn2-c2ccccc2)c1	none
COc1ccc(C(C)=O)cc1COC(=O)CNC(=O)c1cc(C)cc(C)c1	none
O=C(O)c1cc(-c2ccccc2)n[nH]1	none
N#Cc1ccc(OCC(=O)OCC(=O)Nc2ccc(N3CCOCC3)cc2)cc1	none
Cc1ccc(C)c(N2CCN(C(=O)C3CCN(c4nc5ccc(C)cc5[nH]4)CC3)CC2)c1	none
O=C(c1cccc(F)c1)N1CCC[C@@]2(CCN(C(c3ccccc3)c3ccccc3)C2)C1	GRP78 ERSR act 13µM (no result: TRHR PAM, D1 agonist, TRHR ag, D1 PAM, D1 antagonist)
Cc1cc(/C=N/NC(N)=S)c(C)n1-c1ccc(Cl)cc1	D1 antagonist -51.8
CN(C)c1ccc(/C=C2\N=C(c3ccc(Cl)c([N+](=O)[O-])c3)NC2=O)cc1	D1 agonist 35
N#CC(C#N)=C/C(C#N)=C(/N)N1CCN(c2ccc(Cl)cc2)CC1	D1 antagonist -40
CCCc1cc(=O)oc2cc(O[C@@H]3O[C@H](CO)[C@@H](O)[C@H](O)[C@H]3O)ccc12	none
CCOc1ccc(CN2C(=O)c3ccccc3Sc3ccc(C(=O)NCCCN4CCOCC4)cc32)cc1	D1 agonist 30!
COc1ccc(N2CC(C(=O)OCC(=O)Nc3cccc(C)c3)CC2=O)cc1 (configuration not stated)	D1 antagonist -30.5
